Compound activity from PubChem.
Only some compounds are listed: those with a hit (about 3.4% of all), similar ones and a draw of the others.
MITF inh = MITF inhibitors, primary screen, biochemical, AlphaScreen, human; AID 1259374, 2018; inhibition, % at 2.6 µM; actives 0.91% (n = 650,000); AlphaScreen MITF homodimerization, bead proximity signal; in the data active means inhibition above about 50%;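 further: 0% = vehicle wells with protein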
Target sequence (O75030 whole entry, looked up): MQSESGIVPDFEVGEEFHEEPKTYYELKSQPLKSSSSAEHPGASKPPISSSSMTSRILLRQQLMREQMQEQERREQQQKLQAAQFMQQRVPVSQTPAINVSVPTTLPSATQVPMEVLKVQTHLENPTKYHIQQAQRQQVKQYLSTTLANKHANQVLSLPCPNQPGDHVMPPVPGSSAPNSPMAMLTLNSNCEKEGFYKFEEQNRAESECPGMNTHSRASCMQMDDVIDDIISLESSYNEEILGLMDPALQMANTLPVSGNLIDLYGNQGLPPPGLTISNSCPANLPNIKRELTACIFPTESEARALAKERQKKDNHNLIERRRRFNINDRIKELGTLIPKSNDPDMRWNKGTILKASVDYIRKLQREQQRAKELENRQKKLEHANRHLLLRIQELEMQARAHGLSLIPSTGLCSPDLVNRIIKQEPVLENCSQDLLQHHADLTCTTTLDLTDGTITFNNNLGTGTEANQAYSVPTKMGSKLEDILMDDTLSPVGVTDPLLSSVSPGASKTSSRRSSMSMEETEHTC
GPR151 activ = activators of human GPR151, primary screen, cell-based, PathHunter beta-arrestin, luminescence; AID 1508602, 2020; actives 1% (n = 650,000); activation, % at 11.2 µM; PathHunter beta-arrestin GPR151 cells; G-protein coupled receptor 151 (Homo sapiens), Q8TDV0; in the data active means activation above about 4.9%;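 further: 0% = median of compound wells and 100% = cells with positive control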
TEAD-YAP block = TEAD-YAP interaction inhibition, primary screen, TEAD-YAP interaction inhibitor project, luminescence, HEK-TIYL cells | inhibition, % at 9.12 µM | actives 1.4% (n = 640,000) | AID 1259422, 2018 | TEAD-Gal4/YAP UAS-luciferase luminescence; in the data active means inhibition above about 32%;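 further: 0% = median of test compound wells and 100% = reference inhibitor wells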
FBW7 activator = FBW7 E3 ligase activators, primary screen, biochemical, AlphaScreen, human. AID 1259310, 2017. normalized activity (activation), % at 26.1 µM. AlphaScreen FBW7–phospho-cyclin E peptide binding, activator screen. actives 0.13% (n = 650,000). F-box/WD repeat-containing protein 7 (Homo sapiens), Q969H0; in the data active means normalized activity above about 1.9%;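 further: purified mutant Fbw7 with reduced substrate affinity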
Starred values were filed as active, the others as inactive; . = not tested or not shown.

SMILES | MITF inh | GPR151 activ | TEAD-YAP block | FBW7 activator
COC(=O)CSC1=C(C#N)C(c2ccc(C)s2)CC(=O)N1 (stereo not given) | 9.9 | -1.1 | 7.5 | 0.1
COc1ccccc1NC(=O)Cn1cnc2sc(C(=O)NC3CCCC(C)C3C)c(C)c2c1=O (stereo not given) | 11.9 | -1.5 | -9.6 | 2.0*
COCCNc1ncnc2scc(-c3ccccc3)c12 | -9.2 | 1.2 | 36.2* | -0.1
COc1ccc(NC(=O)c2ccccn2)cc1 | -7.3 | -6.2 | 50.9* | -0.1
CCN1C(=O)N[C@H](c2ccc(Br)cc2)C(C(=O)OC)=C1C | 18.7 | 0.0 | . | 0.0
COc1ccc(OC)c(NC(=O)CNC(=O)c2nn(-c3ccc(OC)c(Cl)c3)c(=O)c3ccccc23)c1 | 2.2 | 0.6 | 35.6* | -0.1
CCN(CC)c1ccc(/C=N\Nc2cc(=O)n(C)c(=O)n2C)cc1 | 3.5 | 0.0 | 55.0* | -0.1
Nc1nccc(-c2ccc3nc(C4COc5ccc(C(=O)NC6CCCC6)cc5C4)[nH]c3c2)n1 (stereo not given) | 14.0 | 1.7 | -1.7 | 2.4*
Cn1nnnc1SCc1cnc(-c2ccccc2)s1 | 10.0 | -0.6 | -13.9 | 0.2
Cc1ccc(C(=O)N/N=C/c2c(O)ccc3ccccc23)cn1 | 55.2* | -0.7 | 80.2* | -0.1
COc1ccc(-c2cn(-c3ccccc3)c3[n+]2CCS3)cc1 | 8.6 | 0.0 | 32.3* | -0.1
CC1=NN2C(=N)/C(=C\c3ccc(SCc4ccco4)o3)C(=O)N=C2S1 | 11.9 | 0.1 | 12.0 | -0.5
O=C(c1ccco1)N1CCN(c2ccc([N+](=O)[O-])c(NCc3ccco3)c2)CC1 | 6.5 | -1.6 | 6.9 | 0.5
Cc1nc2c(ccc3nc(NC(=O)c4cccs4)sc32)s1 | 17.6 | -6.0 | 20.9 | 0.3
COc1ccc(C(=O)/C(=C\c2ccc(C)o2)c2nc3ccccc3o2)cc1 | 3.0 | -0.6 | 37.8* | -0.3
Cc1cc(C(=O)N2CC(C)CC(C)C2)n[nH]1 (stereo not given) | 3.6 | 0.3 | 2.7 | 0.1
O=C(C1CCCO1)N1CCC(O)(c2cccc(F)c2)CC1 (stereo not given) | -10.8 | 0.9 | -9.8 | -0.1
COc1cc2nc(Oc3ccccc3)nc(Nc3ccc(N4CCOCC4)cc3)c2cc1OC | 1.2 | 2.3 | 41.6* | -0.2
O=C(O)c1cccc(Cn2c(Cl)c(/C=N/NC(=O)c3ccncc3)sc2=O)c1 | -3.3 | 0.8 | -4.7 | -0.1
COc1ccc(C(=O)N2CCN(Cc3cc(OC)c(O)c(OC)c3)CC2)cc1OC | 37.4 | 0.7 | 1.5 | -0.1
Cn1c(-c2ccccc2)cnc1NC(=O)c1ccc(F)cc1 | -0.6 | -1.3 | 49.1* | 0.0
COCCNC(=S)N/N=C/c1cc(OC)c(OC)cc1OC | 1.2 | 2.7 | -0.9 | -0.3
Cc1oc(-c2cccc(Cl)c2)nc1CS(=O)(=O)CC(=O)NC(C)c1ccccc1 (stereo not given) | 3.0 | 1.5 | -3.7 | 0.3
Cc1cc2cc3c(cc2n2c(=O)n(CCN(C)C)nc12)OCO3 | -0.4 | 0.4 | -4.4 | 0.1
O=[N+]([O-])c1ccc(Cc2nnc(-c3ccccc3Br)o2)cc1 | 1.3 | -1.7 | 32.2* | -0.4
SMILES | MITF inh | GPR151 activ | TEAD-YAP block | FBW7 activator
CCOC(=O)C1=C(C)N=c2s/c(=C/c3ccc(-c4ccc(C(=O)OCC)cc4)o3)c(=O)n2C1c1ccc(N(C)C)cc1 (stereo not given) | 3.0 | 0.0 | -23.5 | 0.2
Nc1cc(-c2ccccc2)nc2ccccc12 | 3.4 | -0.8 | 13.5 | -0.1
C(=C\c1ccc2c(c1)OCCO2)/c1ccc2c(c1)OCCO2 | 19.5 | -10.0 | 97.1* | 1.3
Cc1ccc(S(=O)(=O)Nc2ccccc2C(=O)Nc2nc(-c3ccc(Cl)cc3)cs2)cc1 | 2.5 | 1.0 | 52.9* | 0.1
CC(C)N(CCNc1nc(-c2ccc(C(=O)NC3CC3)cc2)nc2c1ncn2-c1ccsc1)C(C)C | -8.7 | -0.6 | 60.3* | 0.0
COC(=O)Cn1cnc2c1c(=O)[nH]c(=O)n2C | 6.5 | -1.1 | 3.4 | -0.1
Cc1cnc(Nc2ncccn2)nc1NCc1cccc(C(F)(F)F)c1 | -11.3 | 0.3 | 0.5 | 0.4
CCC1=NN2C(=N)/C(=C\c3ccc(SCc4ccco4)o3)C(=O)N=C2S1 | 85.7* | -0.4 | -0.9 | -0.6
CC(=O)C1=C(O)C(=O)N(c2nc3ccccc3s2)C1c1ccc(Cl)cc1Cl (stereo not given) | 19.8 | 0.8 | 65.5* | 0.1
